Experimental data taken from the supplement of paper PMC6897291.

Key:
U-2932 [1] = assay: growth inhibition by drug alone (1 - RLU/untreated control) (fraction); higher = stronger inhibition; details: 177Lu-lilotomab satetraxetan 0 ug/ml
Outline: (§1)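 Compound doses on the pre-printed Selleck Cambridge Cancer Compound library plates were 10/100 nM for RIVA cells and 10/1,000 nM for U-2932 cells, seeded at 3,000 cells/well. Before seeding, cells were washed after 18 h with or without a radiolabelled anti-CD37 antibody conjugate (~600 MBq/mg; 0.5 µg/ml RIVA, 1 µg/ml U-2932). Growth inhibition was derived from RealTime-Glo luminescence relative to untreated no-drug control wells. Readings were taken daily starting on day 3, each after 1 h at 37°C, and each well's RLU was divided by the mean of 48 such wells per plate and subtracted from 1.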

RIVA [2] = assay: as above; details: 177Lu-lilotomab satetraxetan 0 ug/ml
Outline: as §1

U-2932 [3] = assay: growth inhibition by drug plus 177Lu-lilotomab satetraxetan (1 - RLU/untreated control) (fraction); higher = stronger inhibition; details: 177Lu-lilotomab satetraxetan 1 ug/ml
Outline: as §1

RIVA [4] = assay: as above; details: 177Lu-lilotomab satetraxetan 0.5 ug/ml
Outline: as §1

SMILES | growth inhibition by drug alone (U-2932 [1]; 10 nM, time (day): 3) | growth inhibition by drug alone (U-2932 [1]; 10 nM, time (day): 4) | growth inhibition by drug alone (U-2932 [1]; 10 nM, time (day): 5) | growth inhibition by drug alone (U-2932 [1]; 10 nM, time (day): 6) | growth inhibition by drug alone (U-2932 [1]; 1000 nM, time (day): 3) | growth inhibition by drug alone (U-2932 [1]; 1000 nM, time (day): 4) | growth inhibition by drug alone (U-2932 [1]; 1000 nM, time (day): 5) | growth inhibition by drug alone (U-2932 [1]; 1000 nM, time (day): 6) | growth inhibition by drug alone (RIVA [2]; 10 nM, time (day): 3) | growth inhibition by drug alone (RIVA [2]; 10 nM, time (day): 4) | growth inhibition by drug alone (RIVA [2]; 10 nM, time (day): 5) | growth inhibition by drug alone (RIVA [2]; 10 nM, time (day): 6) | growth inhibition by drug alone (RIVA [2]; 100 nM, time (day): 3) | growth inhibition by drug alone (RIVA [2]; 100 nM, time (day): 4) | growth inhibition by drug alone (RIVA [2]; 100 nM, time (day): 5) | growth inhibition by drug alone (RIVA [2]; 100 nM, time (day): 6) | growth inhibition by drug plus 177Lu-lilotomab satetraxetan (U-2932 [3]; 10 nM, time (day): 3) | growth inhibition by drug plus 177Lu-lilotomab satetraxetan (U-2932 [3]; 10 nM, time (day): 4) | growth inhibition by drug plus 177Lu-lilotomab satetraxetan (U-2932 [3]; 10 nM, time (day): 5) | growth inhibition by drug plus 177Lu-lilotomab satetraxetan (U-2932 [3]; 10 nM, time (day): 6) | growth inhibition by drug plus 177Lu-lilotomab satetraxetan (U-2932 [3]; 1000 nM, time (day): 3) | growth inhibition by drug plus 177Lu-lilotomab satetraxetan (U-2932 [3]; 1000 nM, time (day): 4) | growth inhibition by drug plus 177Lu-lilotomab satetraxetan (U-2932 [3]; 1000 nM, time (day): 5) | growth inhibition by drug plus 177Lu-lilotomab satetraxetan (U-2932 [3]; 1000 nM, time (day): 6) | growth inhibition by drug plus 177Lu-lilotomab satetraxetan (RIVA [4]; 10 nM, time (day): 3) | growth inhibition by drug plus 177Lu-lilotomab satetraxetan (RIVA [4]; 10 nM, time (day): 4) | growth inhibition by drug plus 177Lu-lilotomab satetraxetan (RIVA [4]; 10 nM, time (day): 5) | growth inhibition by drug plus 177Lu-lilotomab satetraxetan (RIVA [4]; 10 nM, time (day): 6) | growth inhibition by drug plus 177Lu-lilotomab satetraxetan (RIVA [4]; 100 nM, time (day): 3) | growth inhibition by drug plus 177Lu-lilotomab satetraxetan (RIVA [4]; 100 nM, time (day): 4) | growth inhibition by drug plus 177Lu-lilotomab satetraxetan (RIVA [4]; 100 nM, time (day): 5) | growth inhibition by drug plus 177Lu-lilotomab satetraxetan (RIVA [4]; 100 nM, time (day): 6)
COc1cc2c(cc1O)CC[C@@H]1[C@@H]2CC[C@]2(C)[C@@H](O)CC[C@@H]12 [2-Methoxyestradiol] | -0.0505 | -0.0559 | -0.104 | -0.0895 | 0.719 | 0.771 | 0.777 | 0.788 | -0.258 | -0.3 | -0.405 | -0.422 | -0.594 | -0.529 | -0.534 | -0.63 | -0.116 | -0.0531 | 0.00475 | 0.11 | 0.704 | 0.761 | 0.783 | 0.814 | 0.476 | 0.534 | 0.548 | 0.552 | 0.308 | 0.401 | 0.422 | 0.439
O=C(CCCCCCC(=O)Nc1ccccc1)NO [Vorinostat (SAHA)] | -0.0182 | -0.0297 | -0.0883 | -0.201 | 0.818 | 0.762 | 0.691 | 0.615 | -0.119 | -0.189 | -0.294 | -0.432 | -0.132 | -0.192 | -0.199 | -0.285 | -0.0269 | 0.0202 | 0.0234 | 0.0225 | 0.849 | 0.817 | 0.786 | 0.742 | 0.465 | 0.518 | 0.537 | 0.553 | 0.523 | 0.578 | 0.586 | 0.591
CC[C@]1(O)C[C@H]2CN(CCc3c([nH]c4ccccc34)[C@@](C(=O)OC)(c3cc4c(cc3OC)N(C=O)[C@H]3[C@@](O)(C(=O)OC)[C@H](OC(C)=O)[C@]5(CC)C=CCN6CC[C@]43[C@@H]65)C2)C1 [Vincristine] | 0.944 | 0.954 | 0.97 | 0.978 | 0.964 | 0.972 | 0.979 | 0.984 | 0.941 | 0.955 | 0.965 | 0.971 | 0.938 | 0.955 | 0.962 | 0.967 | 0.958 | 0.97 | 0.978 | 0.982 | 0.972 | 0.978 | 0.983 | 0.988 | 0.964 | 0.976 | 0.983 | 0.985 | 0.956 | 0.967 | 0.973 | 0.979
C=C1/C(=C\C=C2/CCC[C@]3(C)[C@@H]([C@H](C)/C=C/[C@H](C)C(C)C)CC[C@@H]23)C[C@@H](O)C[C@@H]1O [Doxercalciferol (Hectorol)] | 0.174 | 0.125 | 0.0899 | 0.0598 | 0.106 | 0.132 | 0.147 | 0.128 | 0.187 | 0.183 | 0.177 | 0.0541 | 0.0648 | 0.127 | 0.103 | 0.0636 | 0.15 | 0.183 | 0.229 | 0.36 | 0.0716 | 0.176 | 0.182 | 0.287 | 0.484 | 0.601 | 0.615 | 0.639 | 0.47 | 0.55 | 0.563 | 0.571
O=C(CCc1ccc(O)cc1)c1c(O)cc(O)cc1O [Phloretin (Dihydronaringenin)] | 0.0643 | 0.0536 | -0.0351 | -0.0447 | -0.0185 | 0.0218 | -0.0851 | -0.198 | -0.0549 | -0.06 | -0.168 | -0.56 | -0.0989 | -0.0769 | -0.0878 | -0.189 | 0.0204 | 0.0299 | 0.064 | 0.0928 | -0.0932 | 0.0213 | -0.0168 | 0.0656 | 0.412 | 0.555 | 0.573 | 0.596 | 0.427 | 0.522 | 0.532 | 0.521
COc1c(C)cnc(Cn2cnc3c(Cl)nc(N)nc32)c1C | 0.137 | 0.0945 | 0.017 | -0.0336 | 0.935 | 0.979 | 0.986 | 0.987 | -0.00355 | 0.0266 | -0.0608 | -0.277 | 0.0172 | 0.0454 | 0.0061 | -0.105 | -0.00351 | 0.0579 | 0.0581 | 0.132 | 0.949 | 0.985 | 0.988 | 0.989 | 0.511 | 0.587 | 0.6 | 0.607 | 0.471 | 0.569 | 0.584 | 0.597
CC(=O)Nc1cccc(-n2c(=O)n(C3CC3)c(=O)c3c(Nc4ccc(I)cc4F)n(C)c(=O)c(C)c32)c1 | 0.103 | 0.0992 | 0.0497 | 0.109 | 0.311 | 0.328 | 0.215 | 0.243 | 0.0319 | 0.00936 | -0.0739 | -0.235 | 0.213 | 0.171 | 0.0872 | -0.0469 | 0.124 | 0.133 | 0.11 | 0.234 | 0.319 | 0.326 | 0.258 | 0.328 | 0.463 | 0.488 | 0.477 | 0.465 | 0.507 | 0.487 | 0.455 | 0.407
